Assay results: PubChem BioAssay (NCATS)
Several values for one entry are separate records, joined by “and”; a condition that tells them apart may be missing. Equal entries are not always repeated. Inconclusive results are not listed. Activity calls are given as the source filed them. Unless noted, the call rests on the fitted dose curve.

Assay: qHTS assay for small molecule agonists of the antioxidant response element (ARE) signaling pathway (AID 651741; active means well fitted activation curve with a large enough effect in the signal ratio; the % refers to the signal ratio; further: % of control where 0% means no effect)
Details: HepG2 ARE-bla reporter, beta-lactamase FRET ratio, 16 h; series mostly up to 96 µM; activation: at the top concentration
Procedure, shortened: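 ARE-bla HepG2 cells (beta-lactamase reporter under ARE control) were plated at 2,000 cells/well, preincubated 5 h at 37 C/5% CO2, then treated with DMSO-dissolved compounds for 16 h at 37 C; LiveBLAzer B/G FRET substrate added, fluorescence read after 2 h at room temperature.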

Row | SMILES | activation | Potency
1 | CC(C#N)CCC#N (stereo not given) | 4.46% (inactive) | –
2 | Nc1cccc(Cl)c1 | -0.793% (inactive) | –
3 | ClCc1ccccc1 | -0.909% (inactive) | –
4 | COc1c(C(C)(C)C)cc([N+](=O)[O-])c(C)c1[N+](=O)[O-] | 3.54% (inactive) | –
5 | O=S(=O)(Cl)c1ccccc1 | – | inactive
6 | C=CCOCC1CO1 (stereo not given) | 2.45% (inactive) | –
7 | ClC(Cl)C(Cl)Cl | -2.42% (inactive) | –
8 | C=CCO | 0.185% (inactive) | –
9 | OCCCCO | 2.5% (inactive) | –
10 | BrCCc1ccccc1 | -0.67% (inactive) | –
11 | C1CC2OC2CC1C1CO1 (stereo not given) | – | inactive
12 | CN(C)C(=O)Cl | 5.3% (inactive) | –
13 | Cc1ccc(N=C=O)cc1N=C=O | 11.5% (inactive) | –
14 | O=C(Cl)OCc1ccccc1 | 1.54% (inactive) | –
15 | C=CC(=O)OC | 6.86% (inactive) | –
16 | CCN(CC)N=O | 7.73% (inactive) | –
17 | CC[N+](=O)[O-] | 2.42% (inactive) | –
18 | CC(C)(Cl)[N+](=O)[O-] | 6.14% (inactive) | –
19 | CC(C)OC(=O)Cc1ccccc1 | -3.77% (inactive) | –

Assay: qHTS assay for small molecule activators of the p53 signaling pathway (AID 651743; active means well fitted activation curve with a large enough effect in the signal ratio, not every such curve was filed as active; the % refers to the signal ratio; further: % of control where 0% means no effect)
Details: HCT-116 p53RE-bla, beta-lactamase FRET ratio, 16 h; activation: hits give high values
Procedure, shortened: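 p53RE-bla HCT-116 cells with a stably integrated beta-lactamase reporter under p53 response elements were plated, rested 5 hours at 37 C/5% CO2, then exposed to compounds in DMSO for 16 hours at 37 C. LiveBLAzer B/G FRET substrate was read after 2 hours at room temperature.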

Row | SMILES | activation
20 | CC(C#N)CCC#N (stereo not given) | -0.507% (inactive)
21 | Nc1cc(Cl)ccc1Cl | -3.16% (inactive)
22 | Nc1cccc(Cl)c1 | -1.95% (inactive)
23 | ClCc1ccccc1 | -2.55% (inactive)
24 | CCC/C=N/O | 2.09% (inactive)
25 | COc1c(C(C)(C)C)cc([N+](=O)[O-])c(C)c1[N+](=O)[O-] | -1.58% (inactive)
26 | C=CCOCC1CO1 (stereo not given) | -3.48% (inactive)
27 | c1ccoc1 | 1.16% (inactive)
28 | ClC(Cl)(Cl)C(Cl)(Cl)Cl | -2.98% (inactive)
29 | CCOC(=O)C1OC1(C)c1ccccc1 (stereo not given) | -3.07% (inactive)
30 | C/C=C/CC#N | -0.715% (inactive)
31 | ClC(Cl)C(Cl)Cl | -4.56% (inactive)
32 | C=CCCl | -1.58% (inactive)
33 | C=CCO | -1.01% (inactive)
34 | OCCCCO | -4.12% (inactive)
35 | Nn1cnnc1 | 0.253% (inactive)
36 | BrCCc1ccccc1 | -5.87% (inactive)
37 | Cc1ccccc1[N+](=O)[O-] | 1.69% (inactive)
38 | C1CC2OC2CC1C1CO1 (stereo not given) | -4.75% (inactive) and -3.06% (inactive)
39 | Cc1ccc(N=C=O)cc1N=C=O | -2.11% (inactive) and -1.5% (inactive)
40 | O=C(Cl)OCc1ccccc1 | -2.98% (inactive)
41 | C=CC(=O)OC | -0.53% (inactive)
42 | CCN(CC)N=O | -1.39% (inactive)
43 | OCC(Cl)CCl (stereo not given) | -0.732% (inactive)
44 | CC(C)CON=O | -2.37% (inactive)
45 | CC[N+](=O)[O-] | -3.29% (inactive)
46 | CC(C)(Cl)[N+](=O)[O-] | 3.96% (inactive)
47 | C[N+](=O)[O-] | -0.263% (inactive)
48 | CC(C)OC(=O)Cc1ccccc1 | -2.84% (inactive)
49 | ClCC(Br)CBr (stereo not given) | -3.3% (inactive)

Assay: qHTS assay for small molecule activators of the nuclear factor-kappa B (NF-kB) signaling pathway (AID 651749; active means well fitted activation curve with a large enough effect in the signal ratio; the % refers to the signal ratio; further: % of control where 0% means no effect)
Details: NF-kB-bla ME-180 cells, beta-lactamase FRET ratio, 16 h; hits give high values
Procedure, shortened: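 ME-180 cells stably carrying a beta-lactamase reporter under an NF-kB response element were exposed to compound or DMSO vehicle for 16 hr at 37C, 5% CO2. Pathway activation was read by FRET, since reporter expression disrupts FRET.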

Row | SMILES | activation
50 | CC(C#N)CCC#N (stereo not given) | 0.705% (inactive)
51 | Nc1cccc(Cl)c1 | -1.07% (inactive)
52 | COc1c(C(C)(C)C)cc([N+](=O)[O-])c(C)c1[N+](=O)[O-] | -0.667% (inactive)
53 | O=S(=O)(Cl)c1ccccc1 | 0.118% (inactive) and -0.385% (inactive)
54 | c1ccoc1 | 0.149% (inactive)
55 | ClC(Cl)(Cl)C(Cl)(Cl)Cl | 0.631% (inactive)
56 | C=CCCl | -0.803% (inactive)
57 | Brc1cccc(-c2ccccc2)c1 | -1.09% (inactive)
58 | OCCCCO | -0.721% (inactive)
59 | Nn1cnnc1 | -1.28% (inactive)
60 | BrCCc1ccccc1 | -1.06% (inactive)
61 | Cc1ccccc1[N+](=O)[O-] | 3.11% (inactive)
62 | CCCCOC(=O)c1ccccc1N | -0.998% (inactive)
63 | Clc1cc(Cl)c(Cl)c(Cl)c1 | -0.964% (inactive)
64 | C1CC2OC2CC1C1CO1 (stereo not given) | -0.692% (inactive) and -2.3% (inactive)
65 | CN(C)C(=O)Cl | -0.0384% (inactive)
66 | Cc1ccc(N=C=O)cc1N=C=O | 0.173% (inactive) and 0.839% (inactive)
67 | O=C(Cl)OCc1ccccc1 | -0.156% (inactive)
68 | CCN(CC)N=O | 0.914% (inactive)
69 | OCC(Cl)CCl (stereo not given) | 0.192% (inactive)
70 | CC(C)(Cl)[N+](=O)[O-] | -0.598% (inactive)
71 | C[N+](=O)[O-] | -0.658% (inactive)
72 | ClCC(Br)CBr (stereo not given) | -0.578% (inactive)

Assay: qHTS assay for small molecule disruptors of the mitochondrial membrane potential - 1 hr assay (AID 651754); further: on the % scale 0 is the no-effect control and ±100 the full control effect; nearly all actives have a fitted effect of over 35% in size
Details: series mostly up to 92.2 µM; ratio change, negative = depolarisation: at the top concentration
Procedure, shortened: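 Steps: seed HepG2 cells and let attach overnight; pin-transfer compound or vehicle; incubate 1 hr at 37C; add Mito-MPS dye for 30 min; read two-channel fluorescence for monomer and aggregate forms.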

Row | SMILES | ratio change, negative = depolarisation
73 | Nc1cc(Cl)ccc1Cl | -1.81% (inactive)
74 | Nc1cccc(Cl)c1 | 0.829% (inactive)
75 | CCC/C=N/O | 1.09% (inactive)
76 | COc1c(C(C)(C)C)cc([N+](=O)[O-])c(C)c1[N+](=O)[O-] | -17.3% (inactive)
77 | c1ccoc1 | -3.57% (inactive)
78 | Clc1ccccc1 | -0.198% (inactive)
79 | ClC(Cl)(Cl)C(Cl)(Cl)Cl | -11.4% (inactive)
80 | CCOC(=O)C1OC1(C)c1ccccc1 (stereo not given) | -6.88% (inactive)
81 | C/C=C/CC#N | 3.65% (inactive)
82 | ClC(Cl)C(Cl)Cl | 0.64% (inactive)
83 | C=CCCl | -3.12% (inactive)
84 | Oc1c(Cl)cccc1Cl | -10.1% (inactive)
85 | Brc1cccc(-c2ccccc2)c1 | 3.05% (inactive)
86 | C=CCO | 5.23% (inactive)
87 | OCCCCO | 9.69% (inactive)
88 | Nn1cnnc1 | 2.51% (inactive)
89 | BrCCc1ccccc1 | 5.02% (inactive)

Row | SMILES | ratio change, negative = depolarisation
90 | CCCCOC(=O)c1ccccc1N | -14.6% (inactive)
91 | Clc1cc(Cl)c(Cl)c(Cl)c1 | -3.02% (inactive)
92 | Cc1ccc(N)c(C)c1 | -3.79% (inactive)
93 | C1CC2OC2CC1C1CO1 (stereo not given) | -0.342% (inactive)
94 | CN(C)C(=O)Cl | -0.172% (inactive)
95 | CC(=O)NNc1ccccc1 | -1.49% (inactive)
96 | O=C(Cl)OCc1ccccc1 | 4.23% (inactive)
97 | C=CC(=O)OC | 0.93% (inactive)
98 | CCN(CC)N=O | 0.322% (inactive)
99 | OCC(Cl)CCl (stereo not given) | 0.298% (inactive)
100 | CC(C)CON=O | 2.24% (inactive)
101 | CC[N+](=O)[O-] | 0.973% (inactive)
102 | CC(C)(Cl)[N+](=O)[O-] | 0.509% (inactive)
103 | C[N+](=O)[O-] | -2.55% (inactive)
104 | CC(C)OC(=O)Cc1ccccc1 | 3.86% (inactive)
105 | ClCC(Br)CBr (stereo not given) | 1.06% (inactive)
